Holding throughout (experiment): DAPPL (digital affinity profiling via proximity ligation, sequencing); 10 mM Tris-HCl pH 7.5, 50 mM NaCl, 1 mM DTT, 4% glycerol, room temperature, 30 min; GST-TFs on glutathione beads, 16-mer random dsDNA library, 0.1% formaldehyde crosslink after washing; high values mean tight binding
Conditions in all cases: protein: recombinant; tags: N-terminal GST; dsDNA, one strand shown

The target in one assay is T1, ERF (Homo sapiens, UniProt P50548 1-548).
T1 sequence: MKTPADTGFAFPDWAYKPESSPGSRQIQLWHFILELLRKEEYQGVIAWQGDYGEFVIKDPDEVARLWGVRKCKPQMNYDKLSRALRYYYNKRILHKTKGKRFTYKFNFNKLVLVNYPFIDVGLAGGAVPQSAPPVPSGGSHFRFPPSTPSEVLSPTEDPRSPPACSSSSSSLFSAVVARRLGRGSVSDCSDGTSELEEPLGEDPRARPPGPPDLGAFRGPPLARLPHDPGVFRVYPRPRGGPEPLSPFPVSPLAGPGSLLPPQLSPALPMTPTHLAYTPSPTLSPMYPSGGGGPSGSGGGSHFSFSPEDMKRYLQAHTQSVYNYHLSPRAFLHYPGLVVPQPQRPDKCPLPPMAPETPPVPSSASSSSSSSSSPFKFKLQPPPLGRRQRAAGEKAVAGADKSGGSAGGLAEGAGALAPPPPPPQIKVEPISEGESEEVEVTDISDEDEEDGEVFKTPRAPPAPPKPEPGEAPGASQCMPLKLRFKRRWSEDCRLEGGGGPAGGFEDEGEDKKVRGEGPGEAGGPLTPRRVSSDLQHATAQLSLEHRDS
In a few lines:
(§1)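 Pools of DNA-barcoded human transcription factors, expressed in yeast as GST fusions on glutathione beads and combined with a tag-only sample, were incubated with 200 nmole of a 16-mer random double-stranded DNA library. Incubation took 30 min at room temperature in Tris/NaCl/DTT/glycerol buffer and was followed by washing, 0.1% formaldehyde crosslinking, proximity ligation (BsaI/T4 ligase, 1 h, 37 °C), PCR amplification and sequencing on an Illumina NextSeq500. Binding signal is the ratio of a hexamer's read frequency for a factor to its frequency for the tag-only sample.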

The target in the next assay is T2, ETS2 (Homo sapiens, UniProt P15036 1-469).
T2 sequence: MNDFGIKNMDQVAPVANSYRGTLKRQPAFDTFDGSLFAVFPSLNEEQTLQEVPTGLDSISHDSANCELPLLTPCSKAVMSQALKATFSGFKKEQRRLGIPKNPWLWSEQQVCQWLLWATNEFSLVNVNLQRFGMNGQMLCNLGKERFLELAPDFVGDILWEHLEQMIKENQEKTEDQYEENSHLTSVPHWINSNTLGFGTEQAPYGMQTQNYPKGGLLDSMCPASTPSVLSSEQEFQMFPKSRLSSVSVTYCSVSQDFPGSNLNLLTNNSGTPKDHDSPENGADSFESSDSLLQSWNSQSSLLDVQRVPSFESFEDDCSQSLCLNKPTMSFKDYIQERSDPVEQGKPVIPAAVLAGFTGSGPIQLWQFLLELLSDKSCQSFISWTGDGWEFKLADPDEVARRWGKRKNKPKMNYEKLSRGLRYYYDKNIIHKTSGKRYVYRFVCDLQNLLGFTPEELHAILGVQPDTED
In a few lines:
as §1

For another assay, the target named is T3, SPDEF (Homo sapiens, UniProt O95238 1-335).
T3 sequence: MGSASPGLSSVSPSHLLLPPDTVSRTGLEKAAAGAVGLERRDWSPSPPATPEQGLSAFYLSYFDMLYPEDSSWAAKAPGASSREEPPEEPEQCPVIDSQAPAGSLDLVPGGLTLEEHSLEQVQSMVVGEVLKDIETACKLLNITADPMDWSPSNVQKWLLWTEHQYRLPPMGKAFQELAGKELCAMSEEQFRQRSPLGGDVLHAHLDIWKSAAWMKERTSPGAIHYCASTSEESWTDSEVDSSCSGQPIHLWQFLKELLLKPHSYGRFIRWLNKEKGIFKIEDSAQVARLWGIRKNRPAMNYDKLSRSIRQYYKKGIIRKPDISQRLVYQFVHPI
In a few lines: as §1

The target of the next assay is T4, ETV7 (Homo sapiens, UniProt Q9Y603 1-341).
T4 sequence: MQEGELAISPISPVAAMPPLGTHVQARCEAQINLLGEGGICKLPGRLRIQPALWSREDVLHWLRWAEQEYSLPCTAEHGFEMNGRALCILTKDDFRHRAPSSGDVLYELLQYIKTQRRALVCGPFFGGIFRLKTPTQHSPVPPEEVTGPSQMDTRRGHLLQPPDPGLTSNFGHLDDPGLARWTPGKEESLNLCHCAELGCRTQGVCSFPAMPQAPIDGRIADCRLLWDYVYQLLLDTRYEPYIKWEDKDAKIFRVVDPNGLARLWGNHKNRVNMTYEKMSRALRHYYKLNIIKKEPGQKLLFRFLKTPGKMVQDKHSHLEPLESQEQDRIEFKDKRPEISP
The gist of the method: as §1

Another assay has as its target T5, ELF5 (Homo sapiens, UniProt Q9UKW6-2 1-255).
T5 sequence: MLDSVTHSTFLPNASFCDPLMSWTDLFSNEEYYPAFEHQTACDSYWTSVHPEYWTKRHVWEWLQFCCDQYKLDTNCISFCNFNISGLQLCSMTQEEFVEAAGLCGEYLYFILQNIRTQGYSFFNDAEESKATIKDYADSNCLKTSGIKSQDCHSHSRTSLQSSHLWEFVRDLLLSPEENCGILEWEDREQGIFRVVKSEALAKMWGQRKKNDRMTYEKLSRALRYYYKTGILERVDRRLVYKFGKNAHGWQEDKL
The gist of the method:
as §1

The target in the next assay is T6, ETV3 (Homo sapiens, UniProt P41162-2 1-143).
T6 sequence: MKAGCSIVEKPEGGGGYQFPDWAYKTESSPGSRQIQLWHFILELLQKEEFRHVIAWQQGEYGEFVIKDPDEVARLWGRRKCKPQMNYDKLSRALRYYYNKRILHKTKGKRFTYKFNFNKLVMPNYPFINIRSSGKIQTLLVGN
In a few lines: as §1

The next assay addresses ETV6 (Homo sapiens, UniProt P41212 1-452). In a few lines:
as §1

Sequence of ETV6 (P41212 whole entry): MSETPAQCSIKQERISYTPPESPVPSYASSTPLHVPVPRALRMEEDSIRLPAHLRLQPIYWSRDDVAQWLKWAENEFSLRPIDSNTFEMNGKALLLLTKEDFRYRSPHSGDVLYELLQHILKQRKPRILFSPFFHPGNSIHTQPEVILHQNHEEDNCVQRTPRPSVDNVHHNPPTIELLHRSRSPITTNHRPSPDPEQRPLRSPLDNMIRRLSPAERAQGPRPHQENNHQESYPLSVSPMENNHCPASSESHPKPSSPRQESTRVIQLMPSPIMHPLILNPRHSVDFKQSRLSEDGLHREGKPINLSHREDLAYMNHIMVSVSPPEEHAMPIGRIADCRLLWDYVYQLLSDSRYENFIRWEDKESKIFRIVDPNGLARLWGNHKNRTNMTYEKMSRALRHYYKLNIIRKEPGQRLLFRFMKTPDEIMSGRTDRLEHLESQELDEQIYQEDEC

On to CTATGA, for which the binding signal is 1.12 fold enrichment (6-mer frequency, TF over GST control) with ERF; 1.15 fold enrichment (6-mer frequency, TF over GST control) with ETS2; 1.07 fold enrichment (6-mer frequency, TF over GST control) with SPDEF; 1.08 fold enrichment (6-mer frequency, TF over GST control) in the assay with ETV7; 1 fold enrichment (6-mer frequency, TF over GST control) with ELF5.
Regarding ATGTAG, the binding signal with ERF is 1.14 fold enrichment (6-mer frequency, TF over GST control); with ETS2, 1.08 fold enrichment (6-mer frequency, TF over GST control); with SPDEF, 1.09 fold enrichment (6-mer frequency, TF over GST control); with ELF5, 1.04 fold enrichment (6-mer frequency, TF over GST control); in the assay with ETV3, 1.08 fold enrichment (6-mer frequency, TF over GST control); in the assay with ETV6, 1.02 fold enrichment (6-mer frequency, TF over GST control).
On to CTGTAA, for which the binding signal in the assay with ERF was 1.2 fold enrichment (6-mer frequency, TF over GST control); with ETS2, 1.09 fold enrichment (6-mer frequency, TF over GST control); in the assay with ELF5, 1.03 fold enrichment (6-mer frequency, TF over GST control); in the assay with ETV3, 1.12 fold enrichment (6-mer frequency, TF over GST control); in the assay with ETV6, 1.03 fold enrichment (6-mer frequency, TF over GST control).
For GGAATT, the binding signal in the assay with ERF is 1.08 fold enrichment (6-mer frequency, TF over GST control); with ETS2, 1.21 fold enrichment (6-mer frequency, TF over GST control); with SPDEF it was 1.16 fold enrichment (6-mer frequency, TF over GST control); in the assay with ETV7, 1.15 fold enrichment (6-mer frequency, TF over GST control); with ELF5, 1.28 fold enrichment (6-mer frequency, TF over GST control); with ETV3, 1.2 fold enrichment (6-mer frequency, TF over GST control). Besides, in the assay with ETV6, the binding signal was 1.14 fold enrichment (6-mer frequency, TF over GST control).
As for AATCCA, the binding signal was 1.11 fold enrichment (6-mer frequency, TF over GST control) with ERF; 1.14 fold enrichment (6-mer frequency, TF over GST control) in the assay with ETS2; 1.07 fold enrichment (6-mer frequency, TF over GST control) in the assay with SPDEF; 1.14 fold enrichment (6-mer frequency, TF over GST control) with ETV7; 1.05 fold enrichment (6-mer frequency, TF over GST control) in the assay with ELF5; 1.03 fold enrichment (6-mer frequency, TF over GST control) with ETV3. In addition, the binding signal in the assay with ETV6 is 1.11 fold enrichment (6-mer frequency, TF over GST control).
For GGCTTA, the binding signal in the assay with ERF was 1.09 fold enrichment (6-mer frequency, TF over GST control); in the assay with ETS2, 1.09 fold enrichment (6-mer frequency, TF over GST control); with SPDEF, 1.09 fold enrichment (6-mer frequency, TF over GST control); with ETV3 it was 1.05 fold enrichment (6-mer frequency, TF over GST control).
With CATGAA, the binding signal with ERF is 1.02 fold enrichment (6-mer frequency, TF over GST control); in the assay with ETS2, 1.07 fold enrichment (6-mer frequency, TF over GST control); in the assay with SPDEF, 1.03 fold enrichment (6-mer frequency, TF over GST control); with ELF5 it was 1.04 fold enrichment (6-mer frequency, TF over GST control); with ETV3 it was 1.14 fold enrichment (6-mer frequency, TF over GST control).
Regarding GGCTTG, the binding signal with ERF was 1.01 fold enrichment (6-mer frequency, TF over GST control); in the assay with ETS2 it was 1.06 fold enrichment (6-mer frequency, TF over GST control); with ETV7 it was 1.14 fold enrichment (6-mer frequency, TF over GST control).
For the sequence GGTTTA, the binding signal in the assay with ERF was 1.11 fold enrichment (6-mer frequency, TF over GST control); in the assay with ETS2, 1.02 fold enrichment (6-mer frequency, TF over GST control); with SPDEF, 1.1 fold enrichment (6-mer frequency, TF over GST control); with ETV7 it was 1.15 fold enrichment (6-mer frequency, TF over GST control); in the assay with ELF5, 1.08 fold enrichment (6-mer frequency, TF over GST control); with ETV3, 1.1 fold enrichment (6-mer frequency, TF over GST control). Further, in the assay with ETV6, the binding signal was 1.07 fold enrichment (6-mer frequency, TF over GST control).

Values taken from article PMC7862700, “An all-to-all approach to the identification of sequence-specific readers for epigenetic DNA modifications on cytosine”.
